Records with an inconclusive call do not appear. Active and inactive are the calls of the source. Unless noted, the call rests on the fitted dose curve; in most records, active means well fitted curve in the direction sought with a large enough effect in the repeat runs; inconclusive means weak or mixed curves; inactive means no such curve, though single readings can be large; an effect the other way counts as inactive or inconclusive.
Legend:
[1] = qHTS assay to identify small molecule agonists of the peroxisome proliferator-activated receptor delta (PPARd) signaling pathway - cell viability counter screen (AID 743211); further: nearly all actives have a fitted effect of over 55% in size
Method in brief: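 Tox21 library compounds, delivered in DMSO, were incubated 17 h with PPARd-bla HEK293H cells; cytotoxicity was taken from CellTiter-Glo luminescence read 30 min after reagent addition.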

[2] = qHTS assay to identify small molecule antagonists of the peroxisome proliferator-activated receptor delta (PPARd) signaling pathway - cell viability counter screen (AID 743213); further: nearly all actives have a fitted effect of over 50% in size
Method in brief: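 Agonist-stimulated (L165041, 300 nM final) HEK293H PPARd UAS-bla cells are exposed to compounds for 17 h at 37 C, and ATP-based luminescence (CellTiter-Glo) from the same wells reports cytotoxicity.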

[3] = biological target: Bile acid receptor (Homo sapiens) (UniProt Q96RI1); assay: qHTS assay to identify small molecule antagonists of the farnesoid-X-receptor (FXR) signaling pathway (AID 743217; active means well fitted inhibition curve with a large enough effect in the signal ratio in the repeat runs, not every such curve was filed as active; the % refers to the signal ratio)
Method in brief: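 Read-out: beta-lactamase FRET fluorescence (LiveBLAzer B/G substrate, 2 h, room temperature) in GeneBLAzer FXR-UAS-bla HEK 293T cells. Compounds were co-dosed with 50 uM chenodeoxycholic acid (final) and incubated 16 h at 37 °C.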

[4] = qHTS assay to identify small molecule agonists of the farnesoid-X-receptor (FXR) signaling pathway - cell viability counter screen (AID 743218); further: nearly all actives have a fitted effect of over 45% in size
Method in brief: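 Luminescence from CellTiter-Glo, read after 30 min at RT, reports viability of GeneBLAzer FXR-UAS-bla HEK 293T cells treated 16 h with compounds in the wells used for the beta-lactamase reporter.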

[5] = biological target: Bile acid receptor (Homo sapiens) (UniProt Q96RI1); assay: qHTS assay to identify small molecule agonists of the farnesoid-X-receptor (FXR) signaling pathway (AID 743220; active means well fitted activation curve with a large enough effect in the signal ratio in the repeat runs, not every such curve was filed as active; the % refers to the signal ratio)
Method in brief: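 FXR-UAS-bla HEK 293T cells carrying a UAS-driven beta-lactamase reporter were plated for 5 h at 37C/5% CO2, then exposed to DMSO-dissolved Tox21 10K compounds for 16 h at 37C. A LiveBLAzer B/G FRET substrate was loaded for 2 h at room temperature before fluorescence reading.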

[6] = qHTS assay to identify small molecule antagonists of the farnesoid-X-receptor (FXR) signaling pathway - cell viability counter screen (AID 743221; active means well fitted cell-killing curve with a large enough effect in the repeat runs, not every such curve was filed as active; further: nearly all actives have a fitted effect of over 50% in size)
Method in brief: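 Cytotoxicity is taken from ATP luminescence (CellTiter-Glo, 30 min, room temperature) in FXR-bla HEK 293T cells previously incubated 16 h at 37 C with compound and chenodeoxycholic acid at 50 uM final.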

[7] = qHTS assay to identify small molecule antagonists of the vitamin D receptor (VDR) signaling pathway - cell viability counter screen (AID 743225); further: nearly all actives have a fitted effect of over 50% in size
Method in brief: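 Same-well multiplex: following 16 h treatment of HEK 293T cells carrying a UAS-driven beta-lactamase reporter with compound and agonist (3 nM final), and a 2 h FRET substrate step, CellTiter-Glo was added and luminescence read after 30 min.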

[8] = qHTS assay to identify small molecule agonists of the NFkB signaling pathway (AID 1159509; active means well fitted curve in the direction sought with a large enough effect in the signal ratio in the repeat runs, not every such curve was filed as active; the % refers to the signal ratio; further: series mostly up to about 61 µM)
Method in brief: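 Readout: FRET fluorescence, 405 nm excitation, 460/530 nm emission; beta-lactamase expression disrupts FRET. Cells: ME-180 stably carrying NF-kB-driven bla reporter. Compound exposure 5 hr, 37 C, 5% CO2.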

[9] = qHTS assay to identify small molecule agonists of the NFkB signaling pathway - cell viability counter screen (AID 1159515; calls by dose curve; further: series mostly up to about 61 µM; nearly all actives have a fitted effect of over 55% in size)
Method in brief: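 ME-180 NFkB-bla cells, 2,000/well; overnight attach; compound 5 hr, 37 C/5% CO2; LiveBLAzer substrate 1.5 hr RT; then CellTiter-Glo in same wells, 30 min RT, luminescence read.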

[10] = qHTS assay to identify small molecule agonists of the endoplasmic reticulum stress response signaling pathway (AID 1159516; active means well fitted activation curve with a large enough effect in the signal ratio in the repeat runs, not every such curve was filed as active; the % refers to the signal ratio)
Method in brief: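 HeLa ESRE-bla reporter line; cpd 5 h, 37 C/5% CO2; LiveBLAzer B/G FRET substrate 2 h RT; ex 405, em 460/530 nm.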

[11] = qHTS assay to identify small molecule agonists of the endoplasmic reticulum stress response signaling pathway - cell viability counter screen (AID 1159517; calls by dose curve;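 further: HeLa cells carrying an ER stress response element beta-lactamase reporter; series mostly up to about 61 µM; nearly all actives have a fitted effect of over 50% in size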)
Method in brief: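 Steps: seed 1,500 ESRE-bla HeLa cells per well; incubate overnight at 37 C, 5% CO2; add compounds in DMSO for 5 hr; run FRET substrate 2 hr RT; add CellTiter-Glo, wait 30 min, read luminescence.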

[12] = qHTS assay to identify small molecule antagonists of the retinoid-related orphan receptor gamma (ROR-gamma) signaling pathway - cell viability counter screen (AID 1159520); further: nearly all actives have a fitted effect of over 50% in size
Method in brief: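 Tet-on ROR gamma CHO cells were given compounds for 2 hr, then doxycycline hyclate at 1 uM final, and incubated 16 hr at 37 C. Viability was measured as ATP content by CellTiter-Glo luminescence.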

[13] = biological target: Nuclear receptor ROR-gamma (Homo sapiens) (UniProt P51449); assay: qHTS assay to identify small molecule antagonists of the retinoid-related orphan receptor gamma (ROR-gamma) signaling pathway (AID 1159521)
Method in brief: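 Inducible-expression reporter assay: doxycycline (1 uM final) switched on RORγ in CHO cells bearing a ROR response element-luciferase construct, with test compounds present from 2 h beforehand. Decreased luminescence after 16 h defined antagonist activity.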

[14] = qHTS assay to identify small molecule agonists of the AP-1 signaling pathway - cell viability counter screen (AID 1159525; calls by dose curve; further: nearly all actives have a fitted effect of over 55% in size)
Method in brief: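 Same-well cytotoxicity counter screen of the Tox21 10K library in ME-180 cells. The readout is ATP-dependent luminescence after 5 h compound treatment. Data are normalised to DMSO and tetra n-octyl ammonium bromide controls.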

[15] = qHTS assay to identify small molecule agonists of the AP-1 signaling pathway (AID 1159526; calls by dose curve)
[16] = biological target: Peroxisome proliferator-activated receptor delta (Homo sapiens) (UniProt Q03181); assay: qHTS assay to identify small molecule agonists of the peroxisome proliferator-activated receptor delta (PPARd) signaling pathway (AID 743212; calls by dose curve)
Method in brief: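 Read-out: beta-lactamase FRET fluorescence after 2 h room-temperature incubation with LiveBLAzer B/G substrate. Cells were HEK293H carrying a UAS-bla reporter for PPARd, treated at 37 C with DMSO-dissolved compounds.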

[17] = biological target: Peroxisome proliferator-activated receptor delta (Homo sapiens) (UniProt Q03181); assay: qHTS assay to identify small molecule antagonists of the peroxisome proliferator-activated receptor delta (PPARd) signaling pathway (AID 743215; active means well fitted inhibition curve with a large enough effect in the signal ratio in the repeat runs, not every such curve was filed as active; the % refers to the signal ratio; further: series mostly up to about 62 µM)
Method in brief: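 HEK293H GeneBLAzer PPARd UAS-bla reporter cells; cpd + L165041 300 nM final, 17 h 37 C; LiveBLAzer B/G FRET substrate 2 h RT; fluorescence intensity read-out. Antagonist mode.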

[18] = qHTS assay to identify small molecule agonists of the vitamin D receptor (VDR) signaling pathway - cell viability counter screen (AID 743224)
Method in brief: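 Cytotoxicity counter screen: VDR-bla cells, 16 h compound exposure at 37C, 5% CO2; CellTiter-Glo luminescence, 30 min RT, same wells as bla read.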

[19] = biological target: Vitamin D3 receptor (Homo sapiens) (UniProt P11473); assay: qHTS assay to identify small molecule agonists of the vitamin D receptor (VDR) signaling pathway (AID 743222; calls by dose curve)
Method in brief: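 Beta-lactamase reporter readout (LiveBLAzer B/G FRET, 2 h RT) in VDR-bla cells after 16 h compound treatment at 37C, 5% CO2; cells pre-incubated 4 h before pin transfer of DMSO solutions.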

[20] = biological target: Vitamin D3 receptor (Homo sapiens) (UniProt P11473); assay: qHTS assay to identify small molecule antagonists of the vitamin D receptor (VDR) signaling pathway (AID 743223; active means well fitted inhibition curve with a large enough effect in the signal ratio in the repeat runs, not every such curve was filed as active; the % refers to the signal ratio)
Method in brief: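 Quantitative HTS in VDR-bla reporter cells stimulated with 1alpha,25-dihydroxyvitamin D3, 3 nM final. Compound exposure 16 h, 37C, 5% CO2. Read-out: beta-lactamase FRET substrate fluorescence, 2 h RT.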

Measured: Potency

Chain of Peroxisome proliferator-activated receptor delta (Homo sapiens) (Q03181 whole entry, looked up): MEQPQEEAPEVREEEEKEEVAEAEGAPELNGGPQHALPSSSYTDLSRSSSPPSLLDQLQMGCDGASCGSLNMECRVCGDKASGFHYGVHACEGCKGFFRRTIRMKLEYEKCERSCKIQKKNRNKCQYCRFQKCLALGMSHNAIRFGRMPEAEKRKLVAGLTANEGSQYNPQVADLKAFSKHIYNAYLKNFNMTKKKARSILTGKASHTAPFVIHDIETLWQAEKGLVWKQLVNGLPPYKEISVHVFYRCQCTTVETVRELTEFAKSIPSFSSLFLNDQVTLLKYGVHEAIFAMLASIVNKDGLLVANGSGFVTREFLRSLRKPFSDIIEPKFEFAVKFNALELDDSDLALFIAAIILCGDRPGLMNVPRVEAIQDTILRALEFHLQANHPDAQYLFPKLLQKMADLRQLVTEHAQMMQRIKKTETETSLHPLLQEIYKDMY
Chain of Vitamin D3 receptor (Homo sapiens) (P11473 whole entry, looked up): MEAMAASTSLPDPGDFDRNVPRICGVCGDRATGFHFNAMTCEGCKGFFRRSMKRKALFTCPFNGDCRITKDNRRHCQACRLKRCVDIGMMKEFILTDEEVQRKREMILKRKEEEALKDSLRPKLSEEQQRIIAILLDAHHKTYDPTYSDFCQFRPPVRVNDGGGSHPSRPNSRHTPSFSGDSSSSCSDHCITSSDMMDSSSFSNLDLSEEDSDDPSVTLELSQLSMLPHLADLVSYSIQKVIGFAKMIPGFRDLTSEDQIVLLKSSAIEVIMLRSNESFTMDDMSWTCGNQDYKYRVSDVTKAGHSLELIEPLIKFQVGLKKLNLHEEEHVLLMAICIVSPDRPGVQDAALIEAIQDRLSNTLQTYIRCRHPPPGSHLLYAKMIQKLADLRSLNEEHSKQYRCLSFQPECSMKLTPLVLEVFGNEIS
Chain of Bile acid receptor (Homo sapiens) (Q96RI1 whole entry, looked up): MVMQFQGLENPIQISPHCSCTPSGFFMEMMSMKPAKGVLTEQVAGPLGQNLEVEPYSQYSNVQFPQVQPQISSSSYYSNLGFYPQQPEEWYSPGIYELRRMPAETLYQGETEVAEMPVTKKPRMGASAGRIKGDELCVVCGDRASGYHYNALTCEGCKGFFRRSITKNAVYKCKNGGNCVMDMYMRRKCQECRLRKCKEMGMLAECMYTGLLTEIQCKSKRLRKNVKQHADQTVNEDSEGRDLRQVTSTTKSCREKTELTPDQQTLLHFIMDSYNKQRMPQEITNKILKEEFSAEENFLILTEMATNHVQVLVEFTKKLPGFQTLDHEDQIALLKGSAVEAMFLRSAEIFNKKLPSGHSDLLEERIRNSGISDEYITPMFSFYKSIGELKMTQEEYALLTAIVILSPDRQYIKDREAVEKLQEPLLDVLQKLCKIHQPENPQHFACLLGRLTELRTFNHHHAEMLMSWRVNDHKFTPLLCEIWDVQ

Cc1[nH]c(=O)n(C(C)(C)C)c(=O)c1Cl
not listed: [16] | [17] | [18] | [19] | [20]
inactive: all other assays above

CCOP(=S)(OCC)SCCSCC
not listed: [3] | [4] | [5] | [14] | [18] | [19] | [20]
inactive: all other assays above

O=NN1CCCCCCC1
not listed: [13] | [14] | [16] | [17] | [18] | [19] | [20]
inactive: all other assays above

OCCN(CCO)CCO
not listed: [3] | [4] | [5] | [13] | [16] | [17] | [19] | [20]
inactive: all other assays above

C#CC(C)(C)NC(=O)c1cc(Cl)cc(Cl)c1
not listed: [3] | [5] | [14] | [18]
inactive: all other assays above

CCOP(=S)(OCC)Oc1cnc2ccccc2n1
not listed: [2] | [4] | [13] | [14] | [19] | [20]
inactive: all other assays above

CC(C)=C[C@@H]1[C@@H](C(=O)OCc2coc(Cc3ccccc3)c2)C1(C)C
not listed: [3] | [7] | [13] | [19]
inactive: all other assays above

Nc1c(Cl)c(Cl)nc(C(=O)O)c1Cl
not listed: [3] | [5] | [14] | [19] | [20]
inactive: all other assays above

CCCN(CCC)c1c([N+](=O)[O-])cc(C(F)(F)F)cc1[N+](=O)[O-]
not listed: [9]
inactive: all other assays above

Cc1ccccc1O
not listed: [3] | [4] | [5] | [14]
inactive: all other assays above

Nc1ccccc1C(=O)O
not listed: [4] | [13] | [16] | [17] | [18]
inactive: all other assays above

C1CC2OC2CC1C1CO1 (stereo unspecified)
not listed: [9]
inactive: all other assays above

C=CCO
not listed: [3] | [4] | [5] | [13] | [18] | [19] | [20]
inactive: all other assays above

ClCCBr
not listed: [3] | [4] | [5] | [14] | [18] | [19] | [20]
inactive: all other assays above

c1ccc2c(c1)oc1ccccc12
not listed: [3] | [5] | [13]
inactive: all other assays above

O=c1[nH]c(=O)[nH]c(=O)[nH]1
not listed: [3] | [4] | [5] | [14] | [19]
inactive: all other assays above

Nc1ccc(Br)cc1
not listed: [14] | [18] | [19] | [20]
inactive: all other assays above

CCNc1nc(NC(C)(C)C)nc(SC)n1
not listed: [13] | [18] | [19]
inactive: all other assays above

COCCl
not listed: [4] | [14] | [18]
inactive: all other assays above

Reference: PubChem BioAssay (Tox21)
